Results from PubChem BioAssay AID1942 (Johns Hopkins Ion Channel Center, 2009).
The whole screen tested about 2,400 compounds, of which about 580 (24%) were called active. A selection follows. Unmarked numbers belong to inactive results.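 Rule for the calls: active = activity change at or above the mean plus 3 SD of buffer wells without dofetilide, per plate; inactive = the rest.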

biological target: Potassium voltage-gated channel subfamily KQT member 2 (Rattus norvegicus) (UniProt O88943); test: KCNQ2 potentiation in CHO cells – cell-based, FluxOR thallium flux, counter-screen for hERG block protector project, confirmation (AID 1942); settings: FluxOR thallium flux fluorescence, at 10 µM, stronger effect = higher value;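 note: normalized value minus buffer-control mean plus three SD of buffer wells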
Sequence (O88943 whole entry, looked up): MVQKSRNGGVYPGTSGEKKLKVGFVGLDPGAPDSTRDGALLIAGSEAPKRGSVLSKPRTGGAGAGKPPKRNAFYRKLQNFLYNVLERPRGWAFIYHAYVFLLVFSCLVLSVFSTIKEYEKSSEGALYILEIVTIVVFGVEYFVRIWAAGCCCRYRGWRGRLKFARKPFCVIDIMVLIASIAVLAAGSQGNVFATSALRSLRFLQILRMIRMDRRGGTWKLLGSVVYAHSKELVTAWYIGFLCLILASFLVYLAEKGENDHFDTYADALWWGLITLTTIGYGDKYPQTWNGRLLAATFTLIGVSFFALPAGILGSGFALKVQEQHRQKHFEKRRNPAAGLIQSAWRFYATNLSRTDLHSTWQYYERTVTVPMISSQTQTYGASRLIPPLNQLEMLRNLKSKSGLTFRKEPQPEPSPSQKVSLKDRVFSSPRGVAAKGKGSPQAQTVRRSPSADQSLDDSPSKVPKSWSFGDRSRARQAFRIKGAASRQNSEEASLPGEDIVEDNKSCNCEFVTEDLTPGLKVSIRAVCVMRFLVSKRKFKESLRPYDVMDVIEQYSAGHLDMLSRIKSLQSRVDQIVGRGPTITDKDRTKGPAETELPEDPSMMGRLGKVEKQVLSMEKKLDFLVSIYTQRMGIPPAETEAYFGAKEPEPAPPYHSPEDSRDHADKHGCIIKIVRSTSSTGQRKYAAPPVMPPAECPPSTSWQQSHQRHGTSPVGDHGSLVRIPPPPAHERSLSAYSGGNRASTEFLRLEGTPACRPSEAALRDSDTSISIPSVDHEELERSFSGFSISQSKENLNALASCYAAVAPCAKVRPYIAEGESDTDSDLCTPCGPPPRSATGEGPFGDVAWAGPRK

Point of comparison: `Nc1cc(=O)[nH]c(SCC(=O)N2CCCCC2)n1`, activity change, less the hit threshold -21.9%. Against it:
- CC(Nc1ccc(F)cc1)=[N+](C)CCNS(=O)(=O)c1ccc(Cl)cc1 — higher, -10.9%
- CN(c1cccc(NS(=O)(=O)c2cccc([N+](=O)[O-])c2)c1)S(C)(=O)=O — higher, -9.2%
- O=C(CSc1nnc(-c2ccncc2)o1)c1cccc([N+](=O)[O-])c1 — lower, -29.3%
- CCOc1cccc(Nc2cc3n(c(=O)n2)CCc2cc(OC)c(OC)cc2-3)c1 — higher, -19.8%
- CC(C)CCn1c(SCC(=O)NC2CC2)nc2cc(Cl)ccc2c1=O — higher, -8.5%
- O=C1c2ccccc2C(=O)N1Cc1nc2ccccc2c(=O)n1CCCn1ccnc1 — higher, -20.6%
- Cc1ccc(OCC(=O)Nn2cnc3ccccc32)cc1 — higher, -12.3%
- O=C(CCc1ccc(S(=O)(=O)N2CCCCC2)cc1)c1nnc(-c2ccccc2)o1 — higher, -13.3%
- S=C(N/N=C/c1cccc2ccccc12)Nc1cccc(Cl)c1 — higher, -17.2%
- Cc1cc(=O)[nH]c(=S)n1-c1ccccc1 — lower, -31%
- Cc1cccc(-n2c(=S)[nH]c3sc4c(c3c2=O)CCc2ccccc2-4)c1 — higher, -19.9%
- O=C1c2ccccc2C(=O)N1Cc1ccco1 — higher, -11.8%
- CCN(/N=C/c1ccc(Cl)cc1)c1cc(=O)n(C)c(=O)[nH]1 — higher, -19%
- CCCCCOCC1CC(C/C(C)=N/Nc2nc(-c3ccccc3)cs2)C(=O)O1 (configuration not stated) — higher, -18.7%
- O=C(/C=C/Nc1ccc(F)cc1)c1ccco1 — higher, -17.3%
- O=C(c1cccc2c1-c1ccccc1C2)N1CCCCC1 — higher, -20.1%
- O=C(O)c1ccc2c(c1)C(=O)N(c1cc([N+](=O)[O-])ccn1)C2=O — higher, -1.1%
- O=C(CN1CCN(Cc2ccccc2)CC1)NCc1ccccc1Cl — higher, -10.1%
- COc1ccc(N(CC(=O)N2CCN(Cc3ccccc3)CC2)S(C)(=O)=O)cc1 — lower, -25.7%
- C#CCN1C(=O)S/C(=C\c2ccc(-c3ccc(C(=O)O)cc3C)o2)C1=O — higher, -20.3%
- COc1cc(CCC(=O)NNC(=O)c2ccc(C)cc2)cc(OC)c1OC — higher, -8.9%
- Oc1c(Br)cc(Br)cc1C=Nc1ccc2c(c1)OCCO2 — higher, -1.5%
- CCOc1cccc(C(=O)Nc2ccc3[nH]ncc3c2)c1 — higher, -15.8%
- O=C(CSc1nc2ccccc2o1)NCc1n[nH]c(=O)c2ccccc12 — higher, -12.3%
- CCOc1ccc(C(=O)Nc2ccccc2C(=O)O)cc1 — higher, -4%
- Cc1cc(NC(=O)/C(C#N)=C/c2ccco2)n(-c2ccccc2)n1 — higher, -20.2%
- CCCCSc1nnc(CCC)n1N — higher, -8.4%
- CCOc1ccc(OCC(=O)OCC(=O)N2CCN(C(=O)c3ccco3)CC2)cc1 — higher, -10.5%
- CC(C)OC(=O)c1c(NC(=O)c2ccco2)sc2c1CCCCC2 — lower, -27.5%
- COC(=O)c1c(NC(=O)c2ccco2)sc2c1C(C(=O)OC)CC2 (configuration not stated) — higher, -18.3%
- O=C(CNCC1CCCO1)N1CCCCCC1 (configuration not stated) — higher, -15.5%
- CC(Oc1ccc(Br)cc1Br)C(=O)Nc1cccnc1 (configuration not stated) — higher, -16.3%
- Cc1oc(/N=C/c2ccc(F)cc2)c(C#N)c1C — higher, -16.1%
- O=C(CN1C(=O)COc2ccccc21)NNC(=O)Nc1ccccc1F — higher, -21.5%
- O=c1cc(O)c2ccccc2n1Cc1ccccc1Cl — higher, -12.7%
- N=C1S/C(=C\c2ccc(-c3cccc(Cl)c3)o2)C(=O)N1c1nccs1 — higher, -9.5%
- Cc1cc([N+](=O)[O-])ccc1-c1ccc(C2Nc3ccccc3C(=O)N2O)o1 (configuration not stated) — higher, -3.8%
- C=CCc1cccc(C2Nc3ccccc3C(=O)N2O)c1O (configuration not stated) — higher, -12.4%
- CC1(OC(=O)c2ccc(Cl)nc2)C(=O)C=C2C=C(c3ccc(C#N)cc3)OC=C2C1=O (configuration not stated) — higher, -15.2%
- Fc1ccc2nc(Nc3nc4c(F)cc(F)cc4s3)sc2c1 — higher, -10.7%
- CC(=O)Nc1nc2c(F)cccc2s1 — higher, -18.4%
- Cc1cc(C)nc(SCc2nnc(SCC(=O)Nc3nc(-c4ccccc4)cs3)n2-c2ccccc2)n1 — higher, -11%
- Nc1ccc(NC(=O)Nc2ccc(N)cc2)cc1 — higher, -14.5%
- OC(CNCC(c1ccc(Cl)cc1Cl)c1c[nH]c2ccccc12)c1ccccc1 (configuration not stated) — lower, -43.4%
- COc1cccc2cc(-c3nc4ccccc4[nH]3)c(=O)oc12 — lower, -23.9%
- COc1cccc(-c2cc(C(F)(F)F)nc(N3CCCCC3)n2)c1 — higher, -10.8%
- O=C1CCCN1C(=O)COc1ccccc1[N+](=O)[O-] — higher, -15.5%
- Cc1ccnc(N2CCC(C(=O)Nc3ccc(Oc4ccccc4)cc3)CC2)n1 — lower, -22%
- CC(C)C(O)(C#CCN1CCCC1)c1ccccc1 (configuration not stated) — higher, -11.8%
- CN1CCN(C(=S)NC(=O)c2ccc(C(C)(C)C)cc2)CC1 — higher, -16.2%
- COc1ccc(C(=O)NC(=S)N2CCC(C)CC2)cc1 — higher, -13.2%
- S=C(N/N=C/c1ccc(Cl)cc1)N1CCOCC1 — lower, -26.9%
- CC(C)(C)c1ccc(C(=O)NC(=S)N2CCCC2)cc1 — higher, -7.6%
- CC1CN(C(=S)NC(=O)c2ccc(Cl)cc2)CC(C)O1 (configuration not stated) — higher, -3.2%
- O=C(Nc1ccccc1)OCCCCCOC(=O)Nc1ccccc1 — higher, -18.2%
- O=C1C2CC=CCC2C(=O)N1c1ccc(Cc2ccncc2)cc1 (configuration not stated) — higher, -5.4%
- COc1cc(OC)cc(C(=O)NC(=S)N2CCCCCC2)c1 — higher, -13.9%
- Cc1ccc(/C=C(\NC(=O)c2ccccc2)C(=O)N2CCCCC2)cc1 — lower, -24.3%
- O=C(c1ccc(C(F)(F)F)cc1)C1CCCN(C(=O)CCc2ccncc2)C1 (configuration not stated) — lower, -24.8%
- O=C(C1CC(=O)N(c2ccc3c(c2)OCCO3)C1)N1CCCC(C(F)(F)F)C1 (configuration not stated) — lower, -22.3%
- CC(C)(C)c1nc(SCC(=O)N2CCCC2)c2ccccc2n1 — higher, -0.3%
- Cc1ccc(C2C(C#N)=C(N)OC3=C2C(=O)CC(C)(C)C3)s1 (configuration not stated) — higher, -16.9%
- O=[N+]([O-])c1ccccc1OCCNCc1ccccc1 — higher, -14.6%
- COc1ccc(CNC(=O)C(=O)c2cn(CC(=O)N3CCCC3)c3ccccc23)cc1 — higher, -11.5%
- CCOC(=O)CC(=O)CSc1nc2c(C)c(C)ccc2cc1C — higher, -15.8%
- COC(=O)Cn1c(=O)c(=O)n(CC(=O)OC)c2ccccc21 — higher, -18.3%
- CCOC(=O)N1CCN(C(=O)CSc2nc3c([nH]c4ccccc43)c(=O)n2CC)CC1 — higher, -17.8%
- O=c1c(Cc2ccccc2)c(O)nc2n1CCCS2 — higher, -10.3%
- CCCc1nc(SCC(=O)Nc2cc(C)on2)c2ccccc2n1 — higher, -19.7%
- Cc1cc(NC(=O)CSc2nnc(Nc3ccccc3)s2)no1 — lower, -25.4%
- Cc1nc2scc(C)n2c(=O)c1S(=O)(=O)Nc1ccc(N2CCOCC2)cc1 — higher, -19.6%
- CCOc1cc(N2CCOCC2)c(OCC)cc1NC(=O)Cn1nc(C)c([N+](=O)[O-])c1C — higher, -16.6%
- O=C(CNC1CCCCCC1)Nc1ccccc1N1CCOCC1 — higher, -21.6%

For `N/C(=N\OS(=O)(=O)c1cccc([N+](=O)[O-])c1)c1ccncc1`, the activity change, less the hit threshold was 1.3% (active).
`CCCn1c(SCN2C(=O)c3ccccc3C2=O)nc2cc(Cl)ccc2c1=O` was tested, and the activity change, less the hit threshold was 21.1% (active).
With `S=c1nn[nH]n1C12CC3CC(CC(C3)C1)C2` the activity change, less the hit threshold was 21.6% (active).
In the case of `O=c1c2c3c(sc2[nH]c(=S)n1Cc1ccco1)CCC3`, the activity change, less the hit threshold is reported as 26.9% (active).
In the case of `CCn1c(=S)[nH]c2sc3c(c2c1=O)CCCCC3`, the activity change, less the hit threshold is reported as 97.9% (active).
`Cc1ccc(-n2c(=S)[nH]c3sc4c(c3c2=O)CCC4)cc1` was tested, and the activity change, less the hit threshold was 0.2% (active).
`CCn1c(=S)[nH]c2sc3c(c2c1=O)CCCC3` was tested, and the activity change, less the hit threshold was 49.6% (active).
In the case of `CCCn1c(=S)[nH]c2sc3c(c2c1=O)CCCC3`, the activity change, less the hit threshold is reported as 72% (active).
With `Oc1c(Br)cc(Br)cc1C=Nc1ccc2[nH]ncc2c1` the activity change, less the hit threshold was 33% (active).
`COc1ccc(-n2nc(C)cc2Nc2ccccc2C(=O)O)cc1` was tested, and the activity change, less the hit threshold was 21.8% (active).
`CCc1c(C)sc(NC(=O)CN2CCN(C(=O)c3ccco3)CC2)c1C(=O)OC` was tested, and the activity change, less the hit threshold was 16.7% (active).
With `CCOC(=O)c1c(NC(=O)CN2CCN(C(=O)c3ccco3)CC2)sc2c1CCCC2` the activity change, less the hit threshold was 17.6% (active).
For `Oc1oc(-c2cccc3ccccc23)nc1/C=N/c1nccs1`, the activity change, less the hit threshold was 13.4% (active).
`O=C1c2ccccc2NC(c2ccc(Br)s2)N1O` (configuration not stated) was tested, and the activity change, less the hit threshold was 70.9% (active).
In the case of `Fc1cccc2sc(Nc3nnc(-c4ccccc4)o3)nc12`, the activity change, less the hit threshold is reported as 79.5% (active).
In the case of `Fc1cccc2sc(Nc3nc4c(F)cccc4s3)nc12`, the activity change, less the hit threshold is reported as 0.7% (active).
`Fc1cccc2sc(Nc3nnc(-c4ccco4)o3)nc12` was tested, and the activity change, less the hit threshold was 25.3% (active).
`COc1cccc(-c2nnc(Nc3nc4c(F)cccc4s3)o2)c1` was tested, and the activity change, less the hit threshold was 13.2% (active).
`O=C(NC(=S)N1CCCC1)c1ccc(Cl)cc1` was tested, and the activity change, less the hit threshold was 4.3% (active).
With `CC1CCN(C(=S)NC(=O)c2ccc(C(C)(C)C)cc2)CC1` the activity change, less the hit threshold was 10.7% (active).
`COc1ccc(C(=O)NC(=S)N2CCC(C)CC2)cc1Br` was tested, and the activity change, less the hit threshold was 51% (active).
In the case of `CC(C)(C)c1ccc(C(=O)NC(=S)N2CCCCCC2)cc1`, the activity change, less the hit threshold is reported as 18.8% (active).
`O=C(NC(=S)N1CCCC(C(F)(F)F)C1)c1ccc(F)cc1` (configuration not stated) was tested, and the activity change, less the hit threshold was 24.6% (active).
`O=C(NC(=S)N1CCCCCC1)c1ccc(Cl)cc1Cl` was tested, and the activity change, less the hit threshold was 7.1% (active).
With `CC(C)(C)c1ccc(/C=C/C(=O)N2CCCCC2)cc1` the activity change, less the hit threshold was 5.1% (active).
For `O=c1c2[nH]c3ccccc3c2nc2n1CCCS2`, the activity change, less the hit threshold was 9.5% (active).
For `Cc1cc(NC(=O)CSc2nc(C3CC3)nc3sc(C)c(C)c23)no1`, the activity change, less the hit threshold was 19.9% (active).
In the case of `CCOc1cc(N2CCOCC2)c(OCC)cc1NC(=O)CCC1CCCC1`, the activity change, less the hit threshold is reported as 75.8% (active).
